TEAD-YAP block = TEAD-YAP interaction inhibition, primary screen, TEAD-YAP interaction inhibitor project, luminescence, HEK-TIYL cells. actives 1.4% (n = 640,000). inhibition, % at 9.12 µM. TEAD-Gal4/YAP UAS-luciferase luminescence; in the data active = inhibition above about 32%;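 also: 0% = median of test compound wells and 100% = reference inhibitor wells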
MITF primary = MITF inhibitors, primary screen, biochemical, AlphaScreen, human; inhibition, % at 2.6 µM; AlphaScreen MITF homodimerization, bead proximity signal; Microphthalmia-associated transcription factor (Homo sapiens), O75030; actives 0.91% (n = 650,000); in the data active = inhibition above about 50%;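 also: 0% = vehicle wells with protein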
GPR151 ag = activators of human GPR151, primary screen, cell-based, PathHunter beta-arrestin, luminescence; G-protein coupled receptor 151 (Homo sapiens), Q8TDV0; PathHunter beta-arrestin GPR151 cells; activation, % at 11.2 µM; actives 1% (n = 650,000); AID 1508602, 2020; in the data active = activation above about 4.9%;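 also: 0% = median of compound wells and 100% = cells with positive control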
Target sequence (Q8TDV0 whole entry, looked up): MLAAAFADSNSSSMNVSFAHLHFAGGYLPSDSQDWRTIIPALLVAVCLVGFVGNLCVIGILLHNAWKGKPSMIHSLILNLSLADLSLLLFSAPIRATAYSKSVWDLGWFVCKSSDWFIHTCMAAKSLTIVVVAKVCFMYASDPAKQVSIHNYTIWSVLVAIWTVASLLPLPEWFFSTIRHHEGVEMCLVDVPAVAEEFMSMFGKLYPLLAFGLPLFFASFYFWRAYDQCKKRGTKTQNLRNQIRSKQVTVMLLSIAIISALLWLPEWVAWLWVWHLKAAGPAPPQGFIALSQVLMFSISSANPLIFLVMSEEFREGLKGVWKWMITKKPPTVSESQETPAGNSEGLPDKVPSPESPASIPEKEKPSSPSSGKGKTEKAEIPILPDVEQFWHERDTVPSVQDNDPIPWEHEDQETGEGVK
FBW7 activator = FBW7 E3 ligase activators, primary screen, biochemical, AlphaScreen, human. actives 0.13% (n = 650,000). F-box/WD repeat-containing protein 7 (Homo sapiens), Q969H0. normalized activity (activation), % at 26.1 µM. AID 1259310, 2017. AlphaScreen FBW7–phospho-cyclin E peptide binding, activator screen; in the data active = normalized activity above about 1.9%;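 also: purified mutant Fbw7 with reduced substrate affinity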
* marks the source's active call; other numbers are inactive results; ! = not active in a repeat. In the library only some 3.5% were active in any assay of this set; here they are far more common.

SMILES	TEAD-YAP block	MITF primary	GPR151 ag	FBW7 activator
CCCNc1nc(Nc2ccccc2)nc2c1ncn2-c1ccccc1	-6	-8	-1	0
C#CCOc1ccccc1C1C2=C(CCCC2=O)N(C)C2=C1C(=O)CCC2	2	14	0	0
CCOC(=O)c1[nH]c2ccccc2c1NC=O	10	-4	-1	1.9*
CCOC(=O)c1c(-c2ccc(OC)cc2)csc1NC(=O)CSc1ncn[nH]1	35*	4	3	0
OCCNc1nc(Nc2ccc(C(F)(F)F)cc2)nc2c1ncn2-c1ccsc1	15	-18	1	0
COc1ccccc1-n1c(SCC(=O)NCc2cccs2)nnc1-c1cccnc1	4	-1	-1	3.3*
CCOC(=O)N1CCC(N2CCCC(CNC(=O)c3cccs3)C2)CC1 (stereo not given)	-1	-2	-2	0
N/C(=N\OC(=O)c1ccccc1Br)c1ccc(Cl)cc1	-54	6	0	0
COc1cccnc1-c1ncn(-c2ccc(Nc3nccc(-c4cc(F)cc(N5CCOCC5)c4)n3)cc2)n1	83*	-2	1	0
O=C1CCCN1CCCNc1ccnc(N2CCOCC2)n1	1	-9	-1	0
COc1ccc(-c2nc(NCCc3ccc(O)cc3)c3[nH]cnc3n2)cn1	33*	8	2	0
CCOC(=O)c1nc(-c2ccccc2)oc1C(F)(F)F	2	10	0	0
O=C(Nc1nc2ccccc2s1)c1cc2ccc(O)cc2oc1=O	-46	-1	3	0
Oc1c(C(Nc2cccc(C(F)(F)F)c2)c2cccnc2)ccc2cccnc12 (stereo not given)	15	65*	1	-2
CCCn1cc(NC(=O)c2ccc(Br)o2)cn1	-51	-1	-3	0
COc1ccc(N/N=C(\Cl)C(C)=O)cc1	4	20	1	1.9*
O=C(NCCCc1ccccc1)c1cc([N+](=O)[O-])ccc1Cl	53*	7	0	1
COc1cccc(C(=O)N2CCN(Cc3cc(OC)c(OC)c(OC)c3)CC2)c1	-6	49	1	0
Cc1cc(N(C)C)nc(N2CCC(C(=O)NCc3cccs3)CC2)n1	3	-2	-1	0
CCN(CC)c1ccc(NC(=S)Nc2ccc(S(N)(=O)=O)cc2)cc1	5	74*	0	0
O=C1NC(=O)C(=Cc2ccccc2OCc2cccc(F)c2)C(=O)N1	8	4	0	-1
COc1ccc(CCn2c(=S)[nH]c3cc(C(=O)N4CCOCC4)ccc3c2=O)cc1OC	9	-20	4	0
O=C1C(C=Nc2ccccc2O)=C(O)c2ccccc21	49*	1	-8	0
CN1CCN(c2cc(-c3ccncc3)nc(-c3cccnc3)n2)CC1	61*	0	3	0
Oc1c(CN2CCOCC2)cc(Br)c2cccnc12	49*	47	1	0
SMILES	TEAD-YAP block	MITF primary	GPR151 ag	FBW7 activator
OC(CN1C2=NCCCN2c2ccccc21)c1ccc2c(c1)OCO2 (stereo not given)	3	5	0	0
Oc1ccc(CCNc2nc(Nc3ccccc3)nc3c2ncn3-c2ccccc2)cc1	13	-1	-2	0
CCC(=O)Nc1nc(-c2cccc(Br)c2)cs1	-35	-18	0	0
COc1cc2[nH]cc(S(=O)(=O)c3ccc(C)cc3)c(=O)c2cc1OC	11	1	-1	0
CCN(CC)CCNc1c2c(nc3nnnn13)CCCC2	3	11	0	0
CN(C)CCn1c2ccccc2n2cc(-c3ccc(-c4ccccc4)cc3)nc12	-7	0	-1	1
CCn1c2ccccc2n2c(=O)n(CC(=O)N3CCC(C)CC3)nc12	-8	-7	0	0
O=C(COc1ccccc1)N1CCN(c2ccc(Nc3ccncc3)nn2)CC1	-5	2	2	2.0*
O=C(Nc1nc2ccc(Br)cc2s1)c1ccc(Cl)cc1Cl	2	1	1	0
c1cncc(CNc2ncnc3nc(Nc4ccc5ncccc5c4)[nH]c23)c1	38*	-3	-2	0
N#Cc1c(NC(=O)c2cc(Cl)ccc2[N+](=O)[O-])sc2c1CCC2	37*	10	3	0
COC(=O)c1ccc(C)c(NS(=O)(=O)c2ccc(Br)cc2)c1	45*	-12	-1	0
Cc1ccc(C2=N/C(=C\c3ccccc3OC(=O)c3ccc(Cl)cc3)C(=O)O2)cc1	45*	-8	-1	0
CNC(=O)C(=O)NCCC1CCCCN1S(=O)(=O)c1ccc(C)cc1 (stereo not given)	2	3	1	0
O=S(=O)(NCCc1ccc(Cl)cc1)c1cccc2nsnc12	-8	9	-1	0
O=C(NCCC12CC3CC(CC(C3)C1)C2)c1cc([N+](=O)[O-])ccc1Cl	46*	8	-1	0
COc1cccc(CNC(=O)c2cnc3ccc(-c4cn[nH]c4)cn23)c1	88*	0	0	0
C=CCn1c(C)cc(C(=O)COC(=O)c2cccc(O)c2)c1C	87*	-3	-9	0
CC1=CC(C)(C)N(S(=O)(=O)c2ccc(C)cc2)c2c(C)cc(C)cc21	36*	-9	0	0
N#CC1=C(N)Oc2c(sc3ccccc23)C1c1ccccc1OC(=O)c1ccccc1Cl (stereo not given)	-3	5	1	0
O=C(NCCOc1ccc(Cl)cc1)c1ccco1	-5	18	0	2.3*
COc1cccc(OC)c1C(=O)Nc1ccc(I)cc1Cl	-6	-25	-1	0
Cc1ccc(Cl)cc1N1CCN(c2c(-c3ccc4c(c3)OCC(=O)N4)c(=O)c2=O)CC1	61*	-6	4	0
CCOc1ccccc1NC(=O)N1CCOc2ccc(C)cc21	-8	-4	0	0
CC(C)(C)CC(C)(C)c1ccc(OCC(=O)NNC(=O)c2ccc([N+](=O)[O-])cc2)cc1	2	0	-1	0
Cc1nc2ccccn2c1C(=O)N1CCN(c2cccc(C(F)(F)F)c2)CC1	58*	3	5	0
Nc1nc2c(nc(N3CCOCC3)n2C2OC(CO)C(O)C2O)c(=O)[nH]1 (stereo not given)	4	10	-1	2.3*
COc1cc(OC)c(OC)cc1CN1CCN(C(=O)c2cccc(Cl)c2)CC1	1	26	0	0
CNCC#CCOc1ccc(OC)cc1	-5	41	1	1

Compound activity as filed in PubChem.
